According to PubChem BioAssay AID504690 (Sanford-Burnham Center for Chemical Genomics, 2011):
About 2,700 (0.77%) of roughly 350,000 compounds were called active.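 Rule for the calls: active = inhibition reaching at least a set limit at 20 µM in the primary screen (cut at about 59% in these data); inactive = the rest.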 Only a selection was taken, and actives are over-represented in it overall.

test system: glucose-6-phosphate dehydrogenase-6-phosphogluconolactonase (Plasmodium falciparum 3D7); assay: PfG6PD enzyme inhibitors, primary screen, biochemical, fluorescence intensity, uHTS (AID 504690); details: PfGluPho enzyme, NADPH resazurin-diaphorase fluorescence; at 20 µM; stronger effect = higher value;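 note: 0% = DMSO wells with substrate and 100% = DMSO wells lacking glucose-6-phosphate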

Question: How did the inhibition turn out when `Cc1ccc(CSCCNC(=O)CN(c2ccc(F)cc2)S(C)(=O)=O)cc1` was run?
Answer: -11.7% (inactive)

Question: For `Cc1ccc(-n2nc(-c3ccco3)cc2C(=O)NCc2cccnc2)cc1`, which inhibition is on record?
Answer: 38.2% (inactive)

Question: How did the inhibition turn out when `Cc1ccccc1-c1cc(C(=O)NCc2cccs2)n(CC2CC(c3cccnc3)=NO2)n1` (stereo unspecified) was run?
Answer: 1.18% (inactive)

Question: How did the inhibition turn out when `Cc1ccc(NC(=O)Cn2sc3ccccc3c2=O)cc1` was run?
Answer: 125% (active)

Question: With `CN(Cc1ccccc1)S(=O)(=O)c1nnc(NC(=O)c2ccccc2F)s1` as the compound, how does the inhibition read?
Answer: 27.5% (inactive)

Question: How did the inhibition turn out when `O=C(NCc1cccnc1)c1ccc(CS(=O)(=O)c2ccc(Br)cc2)o1` was run?
Answer: -4.96% (inactive)

Question: How did the inhibition turn out when `O=C(Nc1ccc(-c2cscn2)cc1)C1CCCN(Cc2ccc(CO)o2)C1` (stereo unspecified) was run?
Answer: -2.34% (inactive)

Question: Which inhibition does the source give for `COc1ccc2cc(-c3[nH]ncc3CNCCn3nc(C)cc3C)ccc2c1` here?
Answer: -4.25% (inactive)

Question: With `COc1ccccc1-n1c(SCC(=O)Nc2ccc(Cl)cc2)nc(O)c(Cc2ccccc2)c1=O` as the compound, how does the inhibition read?
Answer: -30.4% (inactive)

Question: How did the inhibition turn out when `COc1ccc(C(=O)Nc2ccccc2C(=O)N/N=C/c2ccc(O)c(OC)c2)cc1` was run?
Answer: 63.8% (active)

Question: Which inhibition does the source give for `Cc1cc(C(F)(F)F)nc(SCC(=O)Nc2nccs2)n1` here?
Answer: 14.7% (inactive)

Question: With `O=c1c2c(nc3nc[nH]n13)CCC2` as the compound, how does the inhibition read?
Answer: 16.4% (inactive)

Question: How did the inhibition turn out when `CC1=C/C(=N\OS(=O)(=O)c2ccccc2)C=CC1=O` was run?
Answer: 116% (active)

Question: With `O=[N+]([O-])c1c(NCCO)cc(Sc2nc3ccccc3s2)c2nonc12` as the compound, how does the inhibition read?
Answer: 89.2% (active)

Question: How did the inhibition turn out when `COc1ccc(N2CCN(S(=O)(=O)c3cc(Br)cnc3N)CC2)cc1` was run?
Answer: -12.2% (inactive)

Question: How did the inhibition turn out when `CC(NC(=S)Nc1ccc(S(N)(=O)=O)cc1)c1ccc2c(c1)OCO2` (stereo unspecified) was run?
Answer: -1.17% (inactive)

Question: `Cc1cc(-c2n[nH]c(=S)n2/N=C/C(Br)=C/c2ccccc2)n[nH]1` was tested. Which inhibition did it give?
Answer: 23.4% (inactive)

Question: Which inhibition does the source give for `O=C(OCC(=O)N1CCCCC1)c1ccc(OC(F)(F)F)cc1` here?
Answer: -6.53% (inactive)

Question: `NC(=O)c1c(NC(=O)CSc2nnc(-c3ccco3)n2N)sc2c1CCCC2` was tested. Which inhibition did it give?
Answer: 7.61% (inactive)

Question: `Oc1c(C=Nc2cccc3nsnc23)ccc2ccccc12` was tested. Which inhibition did it give?
Answer: 64.6% (active)

Question: For `S=C(c1ccc(-c2ccccc2)o1)N1CCCCC1`, which inhibition is on record?
Answer: 52.2% (inactive)

Question: Which inhibition does the source give for `COc1ccccc1-n1c(=S)[nH]c2c(sc(=S)n2-c2ccc(C)cc2C)c1=O` here?
Answer: 78.9% (active)

Question: With `CCOc1ccc(/C(O)=C2\C(=O)C(=O)N(c3ccc(OC)cc3)C2c2ccccc2[N+](=O)[O-])cc1` (stereo unspecified) as the compound, how does the inhibition read?
Answer: -3.26% (inactive)

Question: `COCC(=O)Nc1c(I)c(C(=O)NCC(O)CO)c(I)c(C(=O)N(C)CC(O)CO)c1I` (stereo unspecified) was tested. Which inhibition did it give?
Answer: -11% (inactive)

Question: `CC(=O)c1cccc(NC(=O)COc2ccc(S(=O)(=O)N3CCOCC3)cc2)c1` was tested. Which inhibition did it give?
Answer: 3.48% (inactive)

Question: With `Cc1ccc(C2CC(c3cccc(Br)c3)n3nc(N)nc3N2)cc1` (stereo unspecified) as the compound, how does the inhibition read?
Answer: 18% (inactive)
